# PubChem BioAssay AID652175 (National Center for Advancing Translational Sciences (NCATS), 2013)
# Records with an inconclusive call do not appear. Where a call stands in place of a potency, no number is given. Active and inactive are the calls of the source. The call rests on the fitted dose curve; in most records, active means well fitted inhibition curve with a large enough effect; inconclusive means small, poorly fitted or top-dose-only effect; inactive means no such curve, though single readings can be large or run the other way.
# Experiment: qHTS Assay for Lipid Storage Modulators: S3 Assay against Probe and Analogs
# Conditions: Drosophila S3 cells, BODIPY lipid droplet fluorescence, 18-24 h, oleic acid added to induce droplets; series mostly up to 46.1 µM
# Description: Storing lipids as a reservoir for energy or the anabolism of elementary metabolites is a common feature of probably all cells and is conserved from bacteria to humans. The universal cellular lipid storage organelle is the so-called lipid storage droplet (LD). Although ubiquitous, LDs share a simple structure composed of a hydrophobic core that harbors the storage lipids, which is shielded by a droplet-specific phospholipid monolayer to which proteins are attached. The current model of LD biogenesis involves an incorporation of the lipid core into the membrane leaflets of the endoplasmic reticulum (ER) followed by a subsequent budding-like maturation of a LD, which ultimately pinches off. Once released, LD volume can increase by localized lipogenesis or fusion of existing droplets. Storage lipids are re-mobilized enzymatically by lipase activity. Lipase regulation in the adipocyte is heavily studied and involves multiple components including catecholamine signaling, the LD-associated proteins Perilipin and comparative gene identification-58 (CGI-58) and at least two lipases named hormone sensitive lipase (HSL) and adipocyte triglyceride lipase (ATGL). LD regulation outside of the adipocyte is poorly understood and only few components are known. However, there is an urgent need to learn more about ectopic fat depots as mislocalized storage of lipids, for example in the liver or muscle, is an eminent health problem associated with insulin resistance or the metabolic syndrome. We developed a laser-scanning cytometer assay to enable 1,536-well screening and combined the results of the small molecules screen with an RNAi database based on lipid storage. In this assay we tested analogs of the probe against the original qHTS assay, which involved drosophila melanogaster cells (S3), to see if these small molecules could disrupt lipid storage. NIH Molecular Libraries Probe Production Centers Network [MLPCN] NIH Chemical Genomics Center [NCGC] MLPCN Grant: MH085686 Assay Submitter (PI): Mathias Beller, Max-Planck-Institut fur Biophysikalische Chemie
# qHTS was performed with embryonic Drosophila S3 cells (Bloomington Drosophila Genomics Resource Center [DGRC]). We dispensed 4 uL of cells at 1.25 x 10^6 cells/mL into LoBase Aurora COC 1,536-well plates (black walled, clear bottom) with a bottle-valve solenoid-based dispenser (Aurora) to obtain 5,000 cells/well. Triacsin C (Sigma-Aldrich T-4540), an inhibitor of long-chain fatty acyl CoA synthetase that blocks synthesis of triglycerides, was used as a positive control for lipid under-storage. A total of 23 nL of compounds dissolved in DMSO at different concentrations were transferred to the assay plates using a Kalypsys pin tool equipped with a 1,536-pin array containing 10-nL slotted pins (FP1S10, 0.457-mm diameter, 50.8 mm long; V&P Scientific). The final DMSO concentration was 0.46%. One microliter of oleic acid at 400 uM (Calbiochem, #4954) was added to induce lipid droplet formation in the cells, and the plates were lidded with stainless steel rubber gasket lined lids containing pinholes. After 18-24 h incubation at 25 0C and 95% humidity, 4 uL of the BODIPY lipid dye 493/503 (1:2000, Molecular Probes) and the Cell Tracker Red CMTPX dye (Life Technologies, # 34552) were added to the wells to stain lipid droplets and enumerate cell number, respectively. Fluorescence was detected by excitation of the fluorophores with a 488-nm laser on an Acumen Explorer (TTP Lab Tech). The total intensity in channel 1 (500-530 nm) reflected lipid droplet accumulation. Cells were detected using channel 3 (575-640 nm) with 5-um width and 100-um depth filters. The ratio of the total intensity in PMT channel 1 over total intensity of channel 3 was also calculated. Percent activity was computed relative to an internal control (100% inhibited lipid droplet deposition due to the presence of 20 uM Triacsin C), which was added to 32 wells/plate.
row,Compound,Potency
1,CCOc1ccc(CCNC(=O)c2ccc(C(=O)c3ccccc3)cc2)cc1OCC,inactive
2,CCOc1ccc(CCNC(=O)c2cc3ccccc3n2CCN2CCOCC2)cc1OCC,inactive
3,CCOc1ccc(CCNC(=O)c2cc3ccccc3n2Cc2ccccn2)cc1OCC,118 nM (active)
4,CCOc1ccc(CCNC(=O)c2cc3cnccc3n2Cc2cccc(C)n2)cc1OCC,inactive
5,CCOc1ccc(CCNC(=O)c2cc3ccccc3n2Cc2cccc(C)c2)cc1OCC,3.3 nM (active)
6,CCOc1ccc(CCNC(=O)c2ccccc2)cc1OCC,inactive
7,CCOc1ccc(CCNC(=O)c2cc3sccc3n2CCN(C)C)cc1OCC,2350 nM (active)
8,CCOc1ccc(CCNC(=O)c2cc3sccc3n2Cc2ccc(F)cc2F)cc1OCC,16.6 nM (active)
9,CCOc1ccc(CCNC(=O)c2cc3ccncc3n2Cc2cccc(C)n2)cc1OCC,inactive
10,CCOc1ccc(CCNC(=O)c2cc3ccccc3n2Cc2cccc(C)n2)cc1OCC,13.2 nM (active)
11,CCOc1ccc(CCNC(=O)c2ccc(Oc3ccccc3)cc2)cc1OCC,inactive
